SMILES strings stand for the structures. Active and inactive are the calls of the source. Calls come from the whole dose curve; as a rule, active = well fitted curve in the direction sought with a large enough effect; inactive = no such curve, though single readings can be large or run the other way.

The nature of this test: qHTS profiling of inhibitors of Plasmodium falciparum (3D7) proliferation (acoustic dispense). The settings on record: P. falciparum 3D7 in erythrocytes, SYBR Green, 72 h; series mostly up to 49.8 µM. An excerpt:
Plasmodium falciparum is a virulent malarial parasite that kills 1-2 million people worldwide each year. Transmitted by mosquitoes, the sporozoite form of the parasite enters the blood stream to infect hepatocytes, where they become merozoites that infect red blood cells (erythrocytes). Within erythrocytes, merozoites begin a […] cycle of growth and division, after which the parasite is released to infect new red blood cells. Gametocytes, which form within erythrocytes as well, circulate in the bloodstream and are ingested by the mosquito, thereby completing the life cycle. To profile malarial isolates for differential chemical responses and to identify inhibitors of malarial growth, an assay that measures P. falciparum growth and replication within erythrocytes was employed. This assay uses a DNA binding fluorescent dye (SYBR Green) to detect parasite DNA following cell lysis. Because mature erythrocytes lack DNA, only Plasmodium-derived DNA is detected.
The SYBR Green viability assay was adapted from a method described previously (Plouffe et al., 2008). For screening 3 ul culture medium was dispensed into 1536 well black clear bottom plates (Aurora Biotechnologies) using a Multidrop Combi (Thermo Fisher Scientific Inc.), 23 nL of compounds in DMSO were added by an acoustic dispenser (EDC Biosystems), and 5 ul of erythrocytes infected with P. falciparum (0.3% parasitemia, 2.5% hematocrit final concentration) were added. The plates were incubated at 37 C in a humidified incubator in 5% CO2 for 72 h, and 2 ul lysis buffer (20 mM Tris HCl, 10 mM EDTA, 0.16% saponin, 1.6% triton X, 10X SYBR Green I supplied as 10,000X […] by Invitrogen) was added to each well. The plates were mixed for 25 sec with gentle shaking and incubated overnight at room temperature in the dark. The following morning, fluorescence intensity at 485(14) nm excitation and 535(25) nm emission wavelengths was measured on an EnVision (Perkin Elmer) plate reader. Plate reads were normalized relative to the control inhibitor (0.29 uM artemisinin) and vehicle (DMSO) wells present on each plate and then corrected by an algorithm using vehicle-only control plates at the beginning and end of the compound plate stack.
For orientation: Quantitative high-throughput screening tests each substance at several concentrations.
In the case of `CO[C@H]1C=CO[C@@]2(C)Oc3c(C)c(O)c4c(O)c(c(C=NN5CCN(C)CC5)c(O)c4c3C2=O)NC(=O)C(C)=CC=C[C@H](C)[C@H](O)[C@@H](C)[C@@H](O)[C@@H](C)[C@H](OC(C)=O)[C@H]1C`, the molecule was classed as inactive. Consider `Cn1c(=O)c(-c2c(Cl)cccc2Cl)cc2cnc(Nc3cccc(C(=O)O)c3)nc21`, for which the molecule was called inactive.

On to `CCCC[C@@H]1C[C@@H](C(=O)NC([C@H](C)Cl)[C@H]2O[C@H](S)[C@H](O)[C@@H](O)[C@@H]2O)N(C)C1` (stereo not given in full), for which the outcome was inactive. In the case of `O=C1c2ccccc2-[n+]2ccc3c([nH]c4ccccc43)c21`, the molecule was called inactive. Take `C[C@@H]1CCC2[C@@H](C)[C@@H](O)O[C@@H]3O[C@@]4(C)CC[C@@H]1[C@@]23OO4` (stereo not given in full): the molecule was classed as inactive. As for `Cc1nc2cnc3ccc(C#Cc4cccnc4)cc3c2n1-c1ccc(C(C)(C)C#N)cc1`, the outcome was inactive. As for `COc1ncnc(NS(=O)(=O)c2ccc(N)cc2)c1OC`, the result was inactive. In the case of `CC(=O)Nc1nc(C)c(-c2ccc(Cl)c(S(=O)(=O)NCCO)c2)s1`, the outcome was inactive. Consider `Cc1ccc([N+](=O)[O-])cc1S(=O)(=O)N(C)N=Cc1cnc2ccc(Br)cn12`, for which the molecule was classed as inactive. `CN([C@@H](Cc1ccc(OS(=O)(=O)c2cccc3cnccc23)cc1)C(=O)N1CCN(c2ccccc2)CC1)S(=O)(=O)c1cccc2cnccc12`: the result was inactive. On to `Cn1cc(CNCC2CCN(c3ncc(C(=O)NO)cn3)CC2)c2ccccc21`, for which the outcome was inactive.

As to `CCN(CC)CCCC(C)Nc1ccnc2cc(Cl)ccc12` (stereo not given), the call was inactive. As for `CCN(CC)CCNC(=O)c1c(C)[nH]c(C=C2C(=O)Nc3ccc(F)cc32)c1C`, the entry is “inactive”; as for `COc1ncc(-c2ccc3nccc(-c4ccnnc4)c3c2)cc1NS(=O)(=O)c1ccc(F)cc1F`, “inactive”; as for `FC(F)c1nc2ccccc2n1-c1nc(N2CCOCC2)nc(N2CCOCC2)n1`, “inactive”. `COc1cc([C@@H]2c3cc4c(cc3[C@@H](O[C@@H]3O[C@@H]5CO[C@@H](c6cccs6)O[C@@H]5[C@H](O)[C@@H]3O)[C@H]3COC(=O)[C@H]23)OCO4)cc(OC)c1O`: the call was inactive. For the molecule `O=C1NC(=O)C(=Cc2ccc3nccc(-c4ccncc4)c3c2)S1`, the call was inactive.

For the molecule `CCCCCCCCCCOc1cc2c(=O)c(C(=O)OCC)c[nH]c2cc1OCC`, the result was inactive. In the case of `O=C1C(=O)c2ccccc2C(O)=C1C1CCC(c2ccc(Cl)cc2)CC1` (stereo not given), the molecule was called inactive. On to `COC(=O)c1ccc2c(C(=Nc3ccc(N(C)C(=O)CN4CCN(C)CC4)cc3)c3ccccc3)c(O)[nH]c2c1`, for which the call was inactive. Turning to `COc1ccc2nc3cc(Cl)ccc3c(Nc3cc(CN4CCCC4)c(O)c(CN4CCCC4)c3)c2n1`, the outcome was inactive. As to `Cn1cc(C2=C(c3c4n(c5ccccc35)CCC(CN)C4)C(=O)NC2=O)c2ccccc21` (stereo not given), the result was inactive.

For `CCCCN(CCCC)CCC(O)c1cc2c(Cl)cc(Cl)cc2c2cc(C(F)(F)F)ccc12` (stereo not given), the molecule was called inactive. With `Cn1cnc(=N)c2[nH]cnc21`, the molecule was called inactive.

`CS[C@H]1SC[C@@H]2C(=O)N(C)[C@H](C(C)C)C(=O)OC[C@H](NC(=O)c3cnc4ccccc4n3)C(=O)N[C@H](C)C(=O)N(C)[C@@H]1C(=O)N(C)[C@H](C(C)C)C(=O)OC[C@H](NC(=O)c1cnc3ccccc3n1)C(=O)N[C@H](C)C(=O)N2C`: the molecule was called inactive. Regarding `CC[C@H]1OC(=O)[C@H](C)C(=O)[C@H](C)[C@@H](O[C@H]2O[C@H](C)C[C@H](N(C)C)[C@@H]2O)[C@](C)(OC)C[C@@H](C)C(=O)[C@H](C)[C@H]2N(CCCCn3cnc(-c4cccnc4)c3)C(=O)O[C@]12C`, the call was inactive.

With `CC1(CN2CCC(n3c(=O)[nH]c4ccccc43)CC2)OCc2ccccc2-n2cccc21` (stereo not given), the molecule was called inactive. As to `Cc1cnc(Nc2ccc(CN3CCOCC3)cc2)nc1Nc1cccc(S(=O)(=O)NC(C)(C)C)c1`, the result was inactive.

With `COc1cc(C)c2c(Oc3cccc(C(F)(F)F)c3)c(OC)cc(NCCCC(C)N)c2n1` (stereo not given), the molecule was classed as inactive.

As to `C=CCNC1=C2C[C@@H](C)C[C@H](OC)[C@@H](O)[C@@H](C)C=C(C)[C@H](OC(N)=O)[C@@H](OC)C=CC=C(C)C(=O)NC(=CC1=O)C2=O`, the molecule was called inactive. The value for `C=CCNc1c(O)cc2c(O)c1C[C@@H](C)C[C@H](OC)[C@@H](O)[C@@H](C)C=C(C)[C@H](OC(N)=O)[C@@H](OC)C=CC=C(C)C(=O)N2` was “inactive”; that for `C=C[C@@H]1CN2CCC1C[C@@H]2C(O)c1ccnc2ccc(OC)cc12` (stereo not given in full) was “inactive”; that for `COc1cc2nc(N3CCCN(C)CC3)nc(NC3CCN(Cc4ccccc4)CC3)c2cc1OC` was “inactive”. In the case of `CC1(C)N=C(N)N=C(N)N1c1ccc(Cl)cc1`, the call was inactive. Turning to `CN(Cc1cnc2nc(N)nc(N)c2n1)c1ccc(C(=O)N[C@@H](CCC(=O)O)C(=O)O)cc1`, the outcome was inactive. Take `Cn1c2ccccc2c2c3c(c4c5ccccc5n(CCC#N)c4c21)CNC3=O`: the molecule was called inactive. For the molecule `CC=C1C2C=C(C)CC1(N)c1ccc(=O)[nH]c1C2` (stereo not given), the call was inactive. `CCC(=O)N1CCN(c2ccc(-n3c(=O)ccc4cnc5ccc(-c6cnc7ccccc7c6)cc5c43)cc2C(F)(F)F)CC1`: the call was inactive. In the case of `NC(=NCCCCCCN=C(N)N=C(N)Nc1ccc(Cl)cc1)N=C(N)Nc1ccc(Cl)cc1`, the outcome was inactive.

Regarding `C[C@@H](Oc1ccc2[nH]nc(C=Cc3cnn(CCO)c3)c2c1)c1c(Cl)cncc1Cl`, the call was inactive.

Source of the values: PubChem BioAssay AID743364 (National Center for Advancing Translational Sciences (NCATS), 2014).
